Data: PubChem BioAssay (NCATS)
Values joined by “and” are separate entries in the source; they are usually repeats but may differ in a detail not shown here. Equal entries are not always repeated. Records with an inconclusive call do not appear. Where a call stands in place of a potency, no number is given. Active and inactive are the calls of the source. Unless noted, the call rests on the fitted dose curve; in most records, active means well fitted inhibition curve with a large enough effect; inconclusive means small, poorly fitted or top-dose-only effect; inactive means no such curve, though single readings can be large or run the other way.

What was measured:
[1] = target: Aldehyde dehydrogenase, mitochondrial (Homo sapiens) (UniProt P05091); assay: qHTS for Inhibitors of the Aldehyde Dehydrogenase Family (ALDH2) Confirmatory screens (AID 2061303; active means well fitted inhibition curve with a large enough effect; title and protocol of this record describe different tests; further: nearly all actives have a fitted effect of over 45% in size; further: potency means the concentration at half of the fitted maximal effect)
[2] = qHTS for Inhibitors of the Aldehyde Dehydrogenase Family (ALDH1A2, ALDH1A3, ALDH2, ALDH3A1) (AID 2061307); further: nearly all actives have a fitted effect of over 50% in size; on potency: test system not described further here; potency means the concentration at half of the fitted maximal effect
[3] = target: Retinaldehyde dehydrogenase 3 (Homo sapiens) (UniProt P47895); assay: qHTS for Inhibitors of the Aldehyde Dehydrogenase Family (ALDH1A3) Confirmatory screens (AID 2061311); further: nearly all actives have a fitted effect of over 60% in size; further: potency means the concentration at half of the fitted maximal effect
[4] = target: Retinal dehydrogenase 2 (Homo sapiens) (UniProt O94788); assay: qHTS for Inhibitors of the Aldehyde Dehydrogenase Family (ALDH1A2) Confirmation screens (AID 2061314); further: nearly all actives have a fitted effect of over 65% in size; further: potency means the concentration at half of the fitted maximal effect
[5] = target: Aldehyde dehydrogenase 1A1 (Homo sapiens) (UniProt P00352); assay: qHTS for Inhibitors of the Aldehyde Dehydrogenase Family (ALDH1A1) Confirmatory screens (AID 2061316); further: nearly all actives have a fitted effect of over 65% in size; further: potency means the concentration at half of the fitted maximal effect
[6] = target: Retinaldehyde dehydrogenase 3 (Homo sapiens) (UniProt P47895); assay: qHTS for Inhibitors of the Aldehyde Dehydrogenase Family (ALDH1A3) Primary screen (AID 2061315)
[7] = BET inhibitor-based combinations targeting novel dependencies in MECOM-rearranged (r) AML: OCI-AML3 cell line (AID 2202232); conditions: Potency: OCI-AML3 viability; further: potency means the concentration at half of the fitted maximal effect; nearly all actives have a fitted effect of over 35% in size
Outline: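 Each compound was tested at eleven concentrations on cells seeded at 500/well. After two days' incubation, ATP-based luminescence reported viability; responses relative to DMSO and blank wells yielded AUC and cell-line-centred Z-AUC.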

[8] = BET inhibitor-based combinations targeting novel dependencies in MECOM-rearranged (r) AML: MV-4-11 cell line (AID 2202233); further: potency means the concentration at half of the fitted maximal effect; nearly all actives have a fitted effect of over 45% in size
Outline: (§1)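 First, 500 cells per well were seeded; next, drugs were pinned as 11-point doses; then plates sat 48 hr in the incubator; finally CellTiter-Glo was added and luminescence read, with AUC and Z-AUC computed.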

[9] = BET inhibitor-based combinations targeting novel dependencies in MECOM-rearranged (r) AML: UCSD-AML1 cell line (AID 2202235); further: series mostly up to about 46 µM; nearly all actives have a fitted effect of over 40% in size
Outline: as §1

Structure (SMILES) | Potency [1] | Potency [2] | Potency [3] | Potency [4] | Potency [5] | Potency [6] | Potency [7] | Potency [8] | Potency [9]
COc1ccccc1-c1cc(C(=O)NCc2ccc(C(F)(F)F)cc2)c2cnn(C)c2n1 | inactive | inactive | 7.08 µM (active) | inactive | inactive | – | – | – | –
COc1ccc(Nc2ncc(C(=O)N3CCN(c4ccc(F)cc4)CC3)c3ccccc23)cc1 | inactive | 15.8 µM (active) | inactive | inactive | inactive | – | – | – | –
N#Cc1ccc(-c2ccc(CNc3ccc(N4CCOCC4)cc3)o2)cc1 | 0.04 µM (active) | 0.565 µM (active) | 15.9 µM (active) | – | 7.98 µM (active) | – | – | – | –
CCc1ccc(CN2CCC(C(=O)Nc3ccc(Oc4cccnc4)cc3)CC2)o1 | 5.01 µM (active) | inactive | inactive | – | inactive | – | – | – | –
CCOc1ccc(NC(=O)Cn2c(Nc3cc(C)cc(C)c3)nc(C)cc2=O)cc1 | 15.8 µM (active) | inactive | inactive | – | inactive | – | – | – | –
COc1ccccc1-c1cc(NCCc2ccccn2)c2onc(C)c2n1 | inactive | inactive | 22.4 µM (active) | inactive | inactive | – | – | – | –
Cc1c(NC(=O)c2cc3c(s2)CCCC3)cccc1-c1cn(C)c(=O)c(Nc2ccc(C3C(=O)N(C)CCN3C)cc2)n1 (configuration not stated) | inactive | 10 µM (active) | 2 µM (active) and 7.94 µM (active) | inactive | – | inactive | 16.6 µM (active) | 16.6 µM (active) | inactive
COc1ccc(S(=O)(=O)Nc2cccc(-c3ccc(N4CCCCCC4)nn3)c2)c(OC)c1 | 28.2 µM (active) | 28.2 µM (active) and 2.51 µM (active) | inactive | inactive | inactive | – | – | – | –
COc1cccc(-c2cc(C(=O)NCC(F)F)c3cnn(C)c3n2)c1 | inactive | inactive | 5.01 µM (active) | – | inactive | – | – | – | –
COc1cccc(-c2ccc(CN3CCCC(NC(=O)Nc4ccccc4)C3)cc2)c1 (configuration not stated) | inactive | 12.6 µM (active) | – | inactive | – | – | – | – | –
CC(=O)c1ccc(N2CCN(S(=O)(=O)c3ccc4c(c3)C(C)(C)C(=O)N4)CC2)cc1 | inactive | inactive | 5.01 µM (active) | inactive | inactive | – | – | – | –
Oc1ccc(CNc2ccccc2F)c2cccnc12 | 2.83 µM (active) | inactive | inactive | 5.65 µM (active) | 2.25 µM (active) | – | – | – | –
O=C1c2ccccc2C(=O)N1c1cccc2ccncc12 | inactive | inactive | inactive | – | – | inactive | – | – | –
COc1cccc(-c2ccc(CNc3ccc(N4CCN(C(=O)OC(C)(C)C)CC4)cc3)o2)c1 | 11.3 µM (active) | 14.2 µM (active) | inactive | – | – | inactive | – | – | –
CC(=O)c1ccc(NC(=O)CSc2ccc3nc(-c4ccccc4)cn3n2)cc1 | 22.9 µM (active) | 0.0576 µM (active) | 0.258 µM (active) | 15.8 µM (active) | 1.82 µM (active) | – | – | – | –
COc1ccc2c(c1)CCc1sc(NC(=O)c3ccc(Cl)cc3)nc1-2 | 15.8 µM (active) | 3.24 µM (active) | 16.2 µM (active) | – | 4.58 µM (active) | – | – | – | –
Cc1ccc2c(c1)-c1c(cnn1CC(=O)N1CCN(c3cccc(C(F)(F)F)c3)CC1)CO2 | inactive | 10 µM (active) | inactive | inactive | inactive | – | – | – | –
Oc1ccc(CNc2cccnc2)c2cccnc12 | 10.1 µM (active) | 7.98 µM (active) | 4.49 µM (active) | 5.65 µM (active) | 4 µM (active) | – | – | – | –
O=C(Nc1cccc(C(F)(F)F)c1)c1cccc(C(=O)Nc2cccc(C(F)(F)F)c2)c1 | inactive | inactive | inactive | – | inactive | – | – | – | –
O=C(Nc1cncc(-c2cccc3ccccc23)c1)c1cccs1 | inactive | 5.62 µM (active) | 20.1 µM (active) | – | – | inactive | – | – | –
COc1ccc(S(=O)(=O)N2CCN(C(=O)c3ccc([N+](=O)[O-])o3)CC2)cc1 | inactive | inactive | inactive | inactive | 10 µM (active) | – | – | – | –
O=S(=O)(NCCc1nnc2ccc(SCc3ccc(C(F)(F)F)cc3)nn12)c1ccccc1 | inactive | inactive | 25.1 µM (active) | inactive | inactive | – | – | – | –
COc1cccc(-c2nc(SCc3ccc(C)cc3)n3[nH]c(=O)cc3n2)c1 | inactive | inactive | 7.08 µM (active) | inactive | inactive | – | – | – | –
O=C(O)c1cccc(-n2[nH]c(-c3ccccc3)cc2=O)c1 | 11.2 µM (active) | 5.01 µM (active) | 15.8 µM (active) | 7.98 µM (active) | 25.1 µM (active) | – | – | – | –
CCOc1cc(CNc2ccc(C(=O)O)cc2)ccc1OCc1ccccc1 | 2 µM (active) | inactive | 0.199 µM (active) | 2.57 µM (active) | 6.47 µM (active) | – | – | – | –
Cc1ccc(-n2c(=O)c3c(cnn3C)n(CC(=O)Nc3ccccc3C)c2=O)cc1 | inactive | inactive | 22.4 µM (active) | inactive | inactive | – | – | – | –
CC(=O)Nc1ccc(Nc2nc3c(S(=O)(=O)c4cccc(Cl)c4)nnn3c3ccsc23)cc1 | inactive | inactive | 28.2 µM (active) | inactive | inactive | – | – | – | –
Cc1ccc(CCNc2ncnc3onc(-c4ccc(Cl)cc4)c23)cc1 | inactive | inactive | 4.47 µM (active) | inactive | inactive | – | – | – | –
CN(CC(=O)Nc1ccc(N2CCOCC2)cc1)Cc1c(O)ccc2ccccc12 | 11.3 µM (active) | 2.83 µM (active) | 15.9 µM (active) | 10.1 µM (active) | 2.52 µM (active) | – | – | – | –
